Experimental data from ChEMBL document CHEMBL1961873, “Compounds: GSK PKIS; Assays: Nanosyn kinase panel” (2012).

Experiments:
[1] = target: T1, Inhibitor of nuclear factor kappa-B kinase subunit epsilon (Homo sapiens) (UniProt Q14164); conditions: at 1 µM;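 note: reported values are averaged percent inhibition figures against human IKKε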
T1 sequence (whole entry): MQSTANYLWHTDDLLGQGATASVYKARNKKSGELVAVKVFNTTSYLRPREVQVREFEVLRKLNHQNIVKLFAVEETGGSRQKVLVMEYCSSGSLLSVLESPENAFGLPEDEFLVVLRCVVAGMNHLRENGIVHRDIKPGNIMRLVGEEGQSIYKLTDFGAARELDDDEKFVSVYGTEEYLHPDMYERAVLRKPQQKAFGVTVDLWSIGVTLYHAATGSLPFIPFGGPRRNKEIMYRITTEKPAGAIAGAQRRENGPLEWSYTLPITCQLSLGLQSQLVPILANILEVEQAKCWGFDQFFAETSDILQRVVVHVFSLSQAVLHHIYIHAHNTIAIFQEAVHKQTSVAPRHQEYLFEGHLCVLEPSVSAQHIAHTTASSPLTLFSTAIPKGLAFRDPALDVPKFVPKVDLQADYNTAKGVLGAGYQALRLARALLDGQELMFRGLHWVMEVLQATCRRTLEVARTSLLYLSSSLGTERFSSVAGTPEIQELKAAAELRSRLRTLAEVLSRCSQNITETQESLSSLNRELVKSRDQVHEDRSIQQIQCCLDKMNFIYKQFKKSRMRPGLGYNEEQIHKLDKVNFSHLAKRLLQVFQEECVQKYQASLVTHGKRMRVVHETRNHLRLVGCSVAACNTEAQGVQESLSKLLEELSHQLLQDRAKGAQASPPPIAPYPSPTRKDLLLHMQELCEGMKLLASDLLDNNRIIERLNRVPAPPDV

[2] = target: T2, Serine/threonine-protein kinase Nek1 (Homo sapiens) (UniProt Q96PY6); conditions: at 0.1 µM
T2 sequence (whole entry): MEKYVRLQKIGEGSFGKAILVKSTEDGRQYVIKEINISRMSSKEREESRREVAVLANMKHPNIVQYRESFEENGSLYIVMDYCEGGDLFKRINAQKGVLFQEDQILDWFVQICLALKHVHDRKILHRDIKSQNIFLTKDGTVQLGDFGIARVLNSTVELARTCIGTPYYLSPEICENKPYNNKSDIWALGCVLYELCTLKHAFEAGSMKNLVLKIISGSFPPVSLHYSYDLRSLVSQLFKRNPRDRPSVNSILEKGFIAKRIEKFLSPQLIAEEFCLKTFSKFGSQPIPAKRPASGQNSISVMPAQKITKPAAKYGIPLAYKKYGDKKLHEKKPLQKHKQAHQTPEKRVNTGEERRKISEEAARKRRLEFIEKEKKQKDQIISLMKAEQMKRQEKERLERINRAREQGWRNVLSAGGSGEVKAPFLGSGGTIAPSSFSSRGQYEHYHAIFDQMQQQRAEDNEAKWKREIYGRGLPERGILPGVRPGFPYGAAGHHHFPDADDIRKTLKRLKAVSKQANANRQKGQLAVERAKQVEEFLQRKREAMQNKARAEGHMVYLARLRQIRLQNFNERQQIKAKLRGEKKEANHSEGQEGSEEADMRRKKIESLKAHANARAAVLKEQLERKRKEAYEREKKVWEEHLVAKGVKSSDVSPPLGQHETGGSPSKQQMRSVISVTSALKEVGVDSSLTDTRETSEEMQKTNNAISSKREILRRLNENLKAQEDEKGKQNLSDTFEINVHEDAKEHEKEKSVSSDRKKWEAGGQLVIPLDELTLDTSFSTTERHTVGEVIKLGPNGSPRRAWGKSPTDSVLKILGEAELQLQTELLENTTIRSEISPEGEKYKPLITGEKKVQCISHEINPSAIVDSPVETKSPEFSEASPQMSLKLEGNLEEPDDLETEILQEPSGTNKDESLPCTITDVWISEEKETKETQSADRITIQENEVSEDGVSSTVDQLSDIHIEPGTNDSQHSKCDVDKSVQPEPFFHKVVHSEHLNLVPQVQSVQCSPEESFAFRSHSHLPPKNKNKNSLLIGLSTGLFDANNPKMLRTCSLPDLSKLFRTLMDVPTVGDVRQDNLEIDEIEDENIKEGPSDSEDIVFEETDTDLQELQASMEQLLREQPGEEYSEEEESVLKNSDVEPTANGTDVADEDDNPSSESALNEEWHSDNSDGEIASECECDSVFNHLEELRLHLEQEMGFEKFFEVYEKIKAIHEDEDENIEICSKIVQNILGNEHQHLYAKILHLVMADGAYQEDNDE

[3] = target: T2, Serine/threonine-protein kinase Nek1 (Homo sapiens); conditions: at 1 µM
[4] = target: T3, Serine/threonine-protein kinase Nek2 (Homo sapiens) (UniProt P51955); conditions: at 0.1 µM
T3 sequence (whole entry): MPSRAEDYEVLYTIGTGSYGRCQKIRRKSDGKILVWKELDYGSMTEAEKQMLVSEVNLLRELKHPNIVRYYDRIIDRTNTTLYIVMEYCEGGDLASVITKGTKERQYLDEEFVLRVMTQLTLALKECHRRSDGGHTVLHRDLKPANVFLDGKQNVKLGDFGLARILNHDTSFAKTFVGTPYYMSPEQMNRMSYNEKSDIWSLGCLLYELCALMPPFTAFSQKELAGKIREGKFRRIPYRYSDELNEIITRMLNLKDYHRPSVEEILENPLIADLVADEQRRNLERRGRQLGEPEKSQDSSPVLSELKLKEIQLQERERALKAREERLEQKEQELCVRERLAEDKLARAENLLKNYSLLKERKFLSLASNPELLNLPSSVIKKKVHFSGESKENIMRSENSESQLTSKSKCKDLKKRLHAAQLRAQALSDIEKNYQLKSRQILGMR

[5] = target: T3, Serine/threonine-protein kinase Nek2 (Homo sapiens); conditions: at 1 µM
[6] = target: Serine/threonine-protein kinase Nek6 (Homo sapiens) (UniProt Q9HC98); conditions: at 0.1 µM
[7] = target: Serine/threonine-protein kinase Nek6 (Homo sapiens) (UniProt Q9HC98); conditions: at 1 µM
[8] = target: Serine/threonine-protein kinase Nek7 (Homo sapiens) (UniProt Q8TDX7); conditions: at 0.1 µM
[9] = target: Serine/threonine-protein kinase Nek7 (Homo sapiens) (UniProt Q8TDX7); conditions: at 1 µM
[10] = target: T4, Serine/threonine-protein kinase Nek9 (Homo sapiens) (UniProt Q8TD19); conditions: at 0.1 µM
T4 sequence (whole entry): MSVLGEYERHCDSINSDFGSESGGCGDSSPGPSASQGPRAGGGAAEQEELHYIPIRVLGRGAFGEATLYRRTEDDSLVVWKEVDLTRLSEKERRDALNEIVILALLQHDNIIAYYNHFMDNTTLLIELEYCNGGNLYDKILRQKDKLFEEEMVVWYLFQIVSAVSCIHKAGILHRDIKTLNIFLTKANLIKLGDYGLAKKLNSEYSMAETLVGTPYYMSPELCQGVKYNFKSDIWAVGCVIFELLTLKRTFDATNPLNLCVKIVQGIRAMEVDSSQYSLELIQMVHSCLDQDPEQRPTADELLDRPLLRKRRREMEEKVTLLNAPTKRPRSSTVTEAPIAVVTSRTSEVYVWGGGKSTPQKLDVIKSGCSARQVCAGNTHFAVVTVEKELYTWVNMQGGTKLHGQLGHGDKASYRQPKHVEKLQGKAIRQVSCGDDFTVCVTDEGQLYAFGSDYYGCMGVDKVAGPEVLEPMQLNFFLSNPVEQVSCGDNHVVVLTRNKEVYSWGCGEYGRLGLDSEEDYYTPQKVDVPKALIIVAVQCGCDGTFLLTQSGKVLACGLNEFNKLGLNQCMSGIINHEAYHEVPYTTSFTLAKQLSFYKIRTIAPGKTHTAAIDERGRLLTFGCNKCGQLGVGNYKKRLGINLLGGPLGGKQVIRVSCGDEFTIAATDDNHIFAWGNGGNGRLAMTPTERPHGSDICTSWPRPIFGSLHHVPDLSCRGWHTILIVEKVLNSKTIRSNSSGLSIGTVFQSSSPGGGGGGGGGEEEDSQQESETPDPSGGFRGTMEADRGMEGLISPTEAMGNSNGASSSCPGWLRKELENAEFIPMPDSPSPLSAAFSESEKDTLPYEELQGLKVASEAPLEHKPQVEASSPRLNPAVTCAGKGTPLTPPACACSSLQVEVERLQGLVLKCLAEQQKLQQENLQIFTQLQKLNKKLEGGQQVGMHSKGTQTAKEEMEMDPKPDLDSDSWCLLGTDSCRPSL

[11] = target: T4, Serine/threonine-protein kinase Nek9 (Homo sapiens); conditions: at 1 µM
[12] = target: Serine/threonine-protein kinase PLK1 (Homo sapiens) (UniProt P53350); conditions: at 0.1 µM
[13] = target: Serine/threonine-protein kinase PLK1 (Homo sapiens) (UniProt P53350); conditions: at 1 µM
[14] = target: T5, Dual specificity protein kinase TTK (Homo sapiens) (UniProt P33981); conditions: at 0.1 µM
T5 sequence (whole entry): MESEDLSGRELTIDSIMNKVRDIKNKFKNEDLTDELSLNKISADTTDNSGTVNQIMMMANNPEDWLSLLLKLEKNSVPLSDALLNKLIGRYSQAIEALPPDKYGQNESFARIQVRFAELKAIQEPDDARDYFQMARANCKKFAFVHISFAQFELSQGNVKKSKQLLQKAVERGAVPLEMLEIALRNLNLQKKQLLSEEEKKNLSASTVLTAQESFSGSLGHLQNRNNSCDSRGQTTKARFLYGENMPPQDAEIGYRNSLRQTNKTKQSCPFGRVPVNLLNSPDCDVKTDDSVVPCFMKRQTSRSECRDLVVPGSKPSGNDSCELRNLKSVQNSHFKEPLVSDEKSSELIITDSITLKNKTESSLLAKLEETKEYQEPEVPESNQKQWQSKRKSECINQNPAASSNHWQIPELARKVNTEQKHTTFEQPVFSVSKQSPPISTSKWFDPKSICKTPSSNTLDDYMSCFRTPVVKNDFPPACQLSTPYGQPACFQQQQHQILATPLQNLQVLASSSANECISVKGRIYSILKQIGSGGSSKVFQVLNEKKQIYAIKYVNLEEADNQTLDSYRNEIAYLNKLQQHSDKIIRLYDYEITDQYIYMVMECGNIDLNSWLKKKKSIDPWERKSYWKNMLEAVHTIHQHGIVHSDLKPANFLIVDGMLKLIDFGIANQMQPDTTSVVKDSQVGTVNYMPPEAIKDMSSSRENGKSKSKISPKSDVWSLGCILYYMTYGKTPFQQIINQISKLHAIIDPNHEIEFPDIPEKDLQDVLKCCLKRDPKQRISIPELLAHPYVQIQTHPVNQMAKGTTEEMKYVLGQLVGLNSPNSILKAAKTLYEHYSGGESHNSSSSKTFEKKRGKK

[15] = system: T6, Receptor-type tyrosine-protein kinase FLT3 (Homo sapiens), P36888 [D835Y]; conditions: at 1 µM
T6 sequence (whole entry): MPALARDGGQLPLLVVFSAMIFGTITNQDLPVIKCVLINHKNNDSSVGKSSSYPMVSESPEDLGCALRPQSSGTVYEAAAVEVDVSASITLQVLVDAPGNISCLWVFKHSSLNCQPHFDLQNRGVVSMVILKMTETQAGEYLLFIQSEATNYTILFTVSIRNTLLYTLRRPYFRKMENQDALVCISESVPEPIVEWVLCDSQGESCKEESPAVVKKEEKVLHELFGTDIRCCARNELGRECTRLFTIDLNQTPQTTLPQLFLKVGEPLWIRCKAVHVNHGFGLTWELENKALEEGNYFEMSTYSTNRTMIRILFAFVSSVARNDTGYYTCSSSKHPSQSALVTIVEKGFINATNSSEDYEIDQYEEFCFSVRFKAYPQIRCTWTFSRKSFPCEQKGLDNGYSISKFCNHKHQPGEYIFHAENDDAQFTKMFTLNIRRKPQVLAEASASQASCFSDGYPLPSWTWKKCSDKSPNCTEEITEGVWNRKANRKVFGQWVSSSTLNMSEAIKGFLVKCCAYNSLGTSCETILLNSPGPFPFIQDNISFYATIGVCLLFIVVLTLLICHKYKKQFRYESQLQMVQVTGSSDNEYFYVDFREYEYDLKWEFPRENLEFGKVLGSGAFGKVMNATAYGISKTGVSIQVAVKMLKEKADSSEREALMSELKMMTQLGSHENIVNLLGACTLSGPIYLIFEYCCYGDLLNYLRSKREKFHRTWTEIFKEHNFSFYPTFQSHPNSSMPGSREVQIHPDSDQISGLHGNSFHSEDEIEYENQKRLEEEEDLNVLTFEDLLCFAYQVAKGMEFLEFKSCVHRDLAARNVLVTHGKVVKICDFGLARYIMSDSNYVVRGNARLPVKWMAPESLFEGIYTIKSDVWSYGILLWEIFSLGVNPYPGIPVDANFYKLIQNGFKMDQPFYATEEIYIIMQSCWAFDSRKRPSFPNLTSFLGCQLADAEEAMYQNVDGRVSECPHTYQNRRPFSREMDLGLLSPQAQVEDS

[16] = target: Vascular endothelial growth factor receptor 3 (Homo sapiens) (UniProt P35916); conditions: at 0.1 µM
[17] = target: Vascular endothelial growth factor receptor 3 (Homo sapiens) (UniProt P35916); conditions: at 1 µM
[18] = target: Macrophage colony-stimulating factor 1 receptor (Homo sapiens) (UniProt P07333); conditions: at 0.1 µM
[19] = target: Macrophage colony-stimulating factor 1 receptor (Homo sapiens) (UniProt P07333); conditions: at 1 µM
[20] = target: Tyrosine-protein kinase Fyn (Homo sapiens) (UniProt P06241); conditions: at 0.1 µM
Chain of Tyrosine-protein kinase Fyn (Homo sapiens) (P06241 2-537 limits assumed): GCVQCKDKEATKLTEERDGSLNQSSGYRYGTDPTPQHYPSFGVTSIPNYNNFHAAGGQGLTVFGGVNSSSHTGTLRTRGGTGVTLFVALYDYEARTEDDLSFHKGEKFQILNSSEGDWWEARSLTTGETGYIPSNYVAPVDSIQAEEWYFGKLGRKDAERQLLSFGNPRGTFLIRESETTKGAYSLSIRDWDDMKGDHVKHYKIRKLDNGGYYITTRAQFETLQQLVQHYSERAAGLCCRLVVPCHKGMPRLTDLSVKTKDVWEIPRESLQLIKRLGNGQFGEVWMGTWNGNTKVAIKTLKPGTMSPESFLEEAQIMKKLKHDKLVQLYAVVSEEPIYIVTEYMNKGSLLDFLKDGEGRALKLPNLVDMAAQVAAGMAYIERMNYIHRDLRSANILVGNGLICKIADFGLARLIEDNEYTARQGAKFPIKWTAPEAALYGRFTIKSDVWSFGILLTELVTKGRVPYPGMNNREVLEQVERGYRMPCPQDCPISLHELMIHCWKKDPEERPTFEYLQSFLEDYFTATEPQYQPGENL

Chain of Macrophage colony-stimulating factor 1 receptor (Homo sapiens) (P07333 whole entry): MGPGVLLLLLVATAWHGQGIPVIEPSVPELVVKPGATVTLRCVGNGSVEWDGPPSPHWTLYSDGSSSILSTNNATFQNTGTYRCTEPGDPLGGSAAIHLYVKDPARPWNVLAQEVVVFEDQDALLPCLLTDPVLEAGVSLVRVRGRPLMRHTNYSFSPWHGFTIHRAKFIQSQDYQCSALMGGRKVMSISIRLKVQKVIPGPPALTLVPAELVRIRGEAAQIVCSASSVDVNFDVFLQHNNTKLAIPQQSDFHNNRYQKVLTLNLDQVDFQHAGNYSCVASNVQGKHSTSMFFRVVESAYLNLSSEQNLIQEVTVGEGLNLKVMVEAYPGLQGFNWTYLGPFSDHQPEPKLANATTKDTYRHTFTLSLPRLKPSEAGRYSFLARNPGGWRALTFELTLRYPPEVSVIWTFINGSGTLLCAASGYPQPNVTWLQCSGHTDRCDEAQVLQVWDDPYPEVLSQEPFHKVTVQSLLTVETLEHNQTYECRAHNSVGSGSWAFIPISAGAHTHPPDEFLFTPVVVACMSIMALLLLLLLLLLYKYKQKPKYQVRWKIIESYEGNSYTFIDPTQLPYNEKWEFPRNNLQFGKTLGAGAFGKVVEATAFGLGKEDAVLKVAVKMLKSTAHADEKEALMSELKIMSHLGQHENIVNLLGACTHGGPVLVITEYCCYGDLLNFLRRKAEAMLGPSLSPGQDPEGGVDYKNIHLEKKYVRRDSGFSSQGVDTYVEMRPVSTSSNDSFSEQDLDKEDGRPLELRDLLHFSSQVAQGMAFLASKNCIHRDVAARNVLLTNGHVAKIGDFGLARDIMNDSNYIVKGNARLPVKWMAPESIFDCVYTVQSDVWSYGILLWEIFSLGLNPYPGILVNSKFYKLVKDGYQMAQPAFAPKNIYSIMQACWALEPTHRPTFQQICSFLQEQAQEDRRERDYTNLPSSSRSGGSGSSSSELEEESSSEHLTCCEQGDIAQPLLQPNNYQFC
Chain of Serine/threonine-protein kinase PLK1 (Homo sapiens) (P53350 whole entry): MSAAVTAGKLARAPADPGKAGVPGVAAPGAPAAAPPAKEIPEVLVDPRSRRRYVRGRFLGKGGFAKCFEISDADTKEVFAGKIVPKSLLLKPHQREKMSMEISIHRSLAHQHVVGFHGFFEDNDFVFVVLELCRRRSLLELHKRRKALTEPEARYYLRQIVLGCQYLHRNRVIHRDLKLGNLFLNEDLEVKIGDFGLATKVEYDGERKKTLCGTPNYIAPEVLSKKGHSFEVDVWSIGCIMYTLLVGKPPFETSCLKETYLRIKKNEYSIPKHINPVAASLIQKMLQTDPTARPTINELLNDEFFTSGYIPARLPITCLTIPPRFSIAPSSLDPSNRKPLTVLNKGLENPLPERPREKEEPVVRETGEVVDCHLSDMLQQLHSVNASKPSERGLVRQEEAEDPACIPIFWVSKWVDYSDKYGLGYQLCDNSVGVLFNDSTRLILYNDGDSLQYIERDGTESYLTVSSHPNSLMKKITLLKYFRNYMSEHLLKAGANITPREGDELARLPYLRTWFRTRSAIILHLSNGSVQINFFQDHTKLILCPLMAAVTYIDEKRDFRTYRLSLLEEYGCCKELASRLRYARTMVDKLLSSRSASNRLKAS
Chain of Vascular endothelial growth factor receptor 3 (Homo sapiens) (P35916 whole entry): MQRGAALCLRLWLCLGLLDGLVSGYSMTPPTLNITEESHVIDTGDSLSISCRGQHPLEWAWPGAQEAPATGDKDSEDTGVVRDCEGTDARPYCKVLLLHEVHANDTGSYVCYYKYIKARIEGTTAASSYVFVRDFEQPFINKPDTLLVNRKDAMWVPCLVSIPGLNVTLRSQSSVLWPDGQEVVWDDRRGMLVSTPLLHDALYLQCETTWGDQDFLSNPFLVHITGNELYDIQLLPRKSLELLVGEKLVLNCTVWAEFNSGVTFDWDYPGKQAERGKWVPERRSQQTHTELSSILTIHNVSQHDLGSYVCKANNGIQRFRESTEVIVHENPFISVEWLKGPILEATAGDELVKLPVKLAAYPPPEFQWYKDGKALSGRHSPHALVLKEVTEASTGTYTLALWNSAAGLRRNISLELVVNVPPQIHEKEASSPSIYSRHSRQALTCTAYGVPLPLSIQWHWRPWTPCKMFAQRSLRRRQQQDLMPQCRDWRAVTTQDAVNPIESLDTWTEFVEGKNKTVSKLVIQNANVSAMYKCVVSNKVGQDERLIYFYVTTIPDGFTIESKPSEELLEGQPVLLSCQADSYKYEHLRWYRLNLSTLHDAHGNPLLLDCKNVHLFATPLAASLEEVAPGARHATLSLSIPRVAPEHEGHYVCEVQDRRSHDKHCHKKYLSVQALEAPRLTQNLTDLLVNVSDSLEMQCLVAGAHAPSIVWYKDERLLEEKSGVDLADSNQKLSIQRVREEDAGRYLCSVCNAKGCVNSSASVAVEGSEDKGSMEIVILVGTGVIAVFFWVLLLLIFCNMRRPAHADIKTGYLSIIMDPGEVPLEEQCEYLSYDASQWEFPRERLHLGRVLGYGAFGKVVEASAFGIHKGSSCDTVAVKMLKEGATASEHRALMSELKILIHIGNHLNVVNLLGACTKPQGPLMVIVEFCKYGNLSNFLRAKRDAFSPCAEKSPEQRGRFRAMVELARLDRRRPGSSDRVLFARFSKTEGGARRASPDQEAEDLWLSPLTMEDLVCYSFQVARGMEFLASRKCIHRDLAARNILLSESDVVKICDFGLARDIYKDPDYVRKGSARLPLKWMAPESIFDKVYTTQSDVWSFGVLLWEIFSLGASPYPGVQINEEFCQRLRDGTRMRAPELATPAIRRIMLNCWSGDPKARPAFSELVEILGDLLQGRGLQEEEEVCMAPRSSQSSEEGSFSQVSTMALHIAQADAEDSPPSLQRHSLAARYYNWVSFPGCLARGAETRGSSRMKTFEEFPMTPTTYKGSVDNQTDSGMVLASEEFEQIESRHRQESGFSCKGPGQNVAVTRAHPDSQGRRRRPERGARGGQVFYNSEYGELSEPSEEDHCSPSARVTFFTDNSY
Chain of Serine/threonine-protein kinase Nek7 (Homo sapiens) (Q8TDX7 whole entry, looked up): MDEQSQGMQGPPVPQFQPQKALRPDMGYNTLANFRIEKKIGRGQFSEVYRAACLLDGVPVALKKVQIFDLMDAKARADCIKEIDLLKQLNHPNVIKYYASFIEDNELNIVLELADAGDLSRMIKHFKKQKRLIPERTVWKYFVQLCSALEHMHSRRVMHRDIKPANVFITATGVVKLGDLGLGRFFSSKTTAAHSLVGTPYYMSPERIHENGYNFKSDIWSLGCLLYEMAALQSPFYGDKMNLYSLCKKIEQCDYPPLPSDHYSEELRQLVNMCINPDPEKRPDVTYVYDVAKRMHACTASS
Chain of Serine/threonine-protein kinase Nek6 (Homo sapiens) (Q9HC98 whole entry): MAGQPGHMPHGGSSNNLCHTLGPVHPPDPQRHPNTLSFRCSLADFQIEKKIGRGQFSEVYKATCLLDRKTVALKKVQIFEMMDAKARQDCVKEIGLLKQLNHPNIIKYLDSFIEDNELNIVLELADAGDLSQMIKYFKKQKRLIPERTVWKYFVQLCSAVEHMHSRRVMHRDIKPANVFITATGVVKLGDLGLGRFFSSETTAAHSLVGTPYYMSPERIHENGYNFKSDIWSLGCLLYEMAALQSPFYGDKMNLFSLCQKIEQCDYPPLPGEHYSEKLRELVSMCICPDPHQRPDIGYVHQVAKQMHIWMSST

SMILES	inhibition [1]	inhibition [2]	inhibition [3]	inhibition [4]	inhibition [5]	inhibition [6]	inhibition [7]	inhibition [8]	inhibition [9]	inhibition [10]	inhibition [11]	inhibition [12]	inhibition [13]	inhibition [14]	inhibition [15]	inhibition [16]	inhibition [17]	inhibition [18]	inhibition [19]	inhibition [20]
CN1CCC(n2cnc(-c3ccc(F)cc3)c2-c2ccnc(N)n2)CC1	7.06%	-0.73%	0.96%	2.43%	2.64%	2.5%	2.17%	3.21%	3.4%	7.9%	11.4%	2.4%	0.91%	5.14%	1.95%	1.56%	2.31%	2.19%	6.29%	0.4%
CC(=O)Nc1cccc(C#Cc2cncnc2Nc2ccc(OCc3cccc(F)c3)c(Cl)c2)c1	-0.15%	1.85%	1.3%	1.33%	2.68%	1.9%	1.16%	2.97%	2.6%	1.96%	2.42%	2.3%	2.89%	3.58%	-2.98%	2.87%	3.83%	0.82%	4.6%	0.68%
COC(=O)c1sc(-n2cnc3cc(OC)c(OC)cc32)cc1OCc1ccccc1C(F)(F)F	8.59%	2.43%	0.28%	4.46%	3.83%	-0.01%	-1.32%	6.92%	4.66%	6.87%	7%	3.92%	14.4%	12.7%	0.96%	8.44%	50.2%	16.2%	60.9%	15.6%
